# SW480 rerep = DNA re-replication induction in SW480 cells; Potency, µM (titrated, usually from 46.1 µM), for inactives: at the top dose re-replication activation, usual class: activators; SW480 DNA re-replication, Hoechst DNA content imaging, 48 h; 340,000 tested, 1.8% active; also: % of control where 0% means no effect; nearly all actives have a fitted effect of over 55% in size
#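 Image-based read-out: total Hoechst fluorescence of nuclei (405 nm excitation, 500-530 nm emission), with hits raising the fraction of high-intensity nuclei. SW480 colon cells incubated 48 hr with compounds at 37 C.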
# RORg inh = ROR gamma (mouse) transcription inhibition. Drosophila S2 Gal4-RORgamma UAS-luciferase reporter, 20 h. Potency, µM (doses to about 53.6 µM), inactives show top-dose activity change, negative = inhibition, most hits filed as inhibitors. 310,000 tested, 5.4% active; also: % is scaled to controls: 0 for no effect and ±100 for the full control effect; nearly all actives have a fitted effect of over 60% in size
# Target sequence (P51450 whole entry, looked up, the tested form may be a part): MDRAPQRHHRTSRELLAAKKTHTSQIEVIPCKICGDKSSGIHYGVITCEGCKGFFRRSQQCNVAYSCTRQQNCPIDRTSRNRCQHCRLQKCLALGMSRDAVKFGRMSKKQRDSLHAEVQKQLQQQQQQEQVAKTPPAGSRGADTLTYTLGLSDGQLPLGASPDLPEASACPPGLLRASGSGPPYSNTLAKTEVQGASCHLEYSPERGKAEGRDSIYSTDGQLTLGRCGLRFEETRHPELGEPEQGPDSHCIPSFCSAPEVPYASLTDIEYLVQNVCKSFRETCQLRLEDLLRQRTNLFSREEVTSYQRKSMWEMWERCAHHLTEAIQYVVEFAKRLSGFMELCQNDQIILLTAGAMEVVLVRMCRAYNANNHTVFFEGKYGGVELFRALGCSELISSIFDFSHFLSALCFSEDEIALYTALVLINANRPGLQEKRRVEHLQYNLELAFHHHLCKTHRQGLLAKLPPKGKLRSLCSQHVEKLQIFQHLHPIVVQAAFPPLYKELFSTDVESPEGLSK
#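 Read-out: Photinus luciferase luminescence; inhibitors lower reporter signal. Insect Schneider cells with Gal4-ROR gamma fusion under metallothionein promoter, UAS reporter; 700 uM final copper sulfate induction, 20 hr, ambient temperature.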
# KB-3-1 cytotox = KB-3-1 parental cell cytotoxicity. KB-3-1 viability, CellTiter-Glo ATP luminescence, 72 h. AID 1347075. Potency, µM (series often up to 46.1 µM), usual class: cytotoxic. 400,000 tested, 1.4% active; also: % is scaled to controls: 0 for no effect and ±100 for the full control effect; nearly all actives have a fitted effect of over 60% in size
#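 Parental KB-3-1 viability, qHTS format: 72 h compound exposure, 37 °C; CellTiter-Glo; media-only wells and DMSO plates as controls; concentration-effect fits on corrected data.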
# VP16 counter = counter-screen for ROR gamma inhibitors: Gal4-VP16 reporter; Drosophila S2 Gal4-VP16 UAS-luciferase, luminescence, 20 h; Potency, µM (top dose mostly 53.6 µM), for the others: top-dose activity, negative = inhibition, actives largely listed as inhibitors; 310,000 tested, 3.5% active; AID 2546;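 also: Gal4-VP16 expression switched on by copper sulfate through the metallothionein promoter; % is scaled to controls: 0 for no effect and ±100 for the full control effect; nearly all actives have a fitted effect of over 50% in size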
# MCF10A rereplic = induces DNA re-replication in MCF 10a normal breast cells. MCF 10A DNA re-replication, Hoechst nuclear intensity, 48 h. Potency, µM (highest dose often 46.1 µM), inactives show at the top dose activity, positive = re-replication, hits mostly activators. 350,000 tested, 2.9% active; also: % of control where 0% means no effect; nearly all actives have a fitted effect of over 50% in size
# KB-V1 MDR tox = KB-V1 MDR subline cytotoxicity; Potency, µM (series often up to 46.1 µM), most hits filed as cytotoxic; KB-V1 MDR cells viability, CellTiter-Glo, 72 h; 400,000 tested, 3.4% active; also: % is scaled to controls: 0 for no effect and ±100 for the full control effect; nearly all actives have a fitted effect of over 60% in size
#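 KB-V1 cells (P-gp-expressing MDR subline of KB-3-1) in phenol-red-free DMEM with 10% FBS were exposed to library compounds over a concentration series for 72 h at 37 degrees C. Viability read by CellTiter-Glo luminescence; concentration-effect curves fitted after normalization.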
# Starred values were filed as active, the others as inactive; i = inactive; u = inconclusive; x = no result given; [ ] = another dose, or the depositor's remark. Shown are actives, neighbours in structure and some others; about 10% of the full set was active somewhere. Calls follow the shape of the dose curve; as a rule, active = well fitted curve in the direction sought with a large enough effect; inconclusive = small, poorly fitted or top-dose-only effect, or another doubt; inactive = no such curve, though single readings can be large; an effect the other way counts as inactive or inconclusive. Potency is read from the fitted curve at half-maximal effect.
SMILES,SW480 rerep,RORg inh,KB-3-1 cytotox,VP16 counter,MCF10A rereplic,KB-V1 MDR tox
O=C(NCc1ccccc1)c1ccc(C(=O)NCc2ccccc2)cc1,-5%,x,i,x,-2%,i
CC1(C(=O)Nc2ccc3c(c2)OCO3)CCN1C(=O)Cc1ccc(-c2ccccc2)cc1 (centres undefined),x,x,12µM*,x,x,3.3µM*
O=c1[nH]c(-c2ccccc2O)nc2ccccc12,x,24%,x,28%,x,x
O=C1CCC[C@@H](C2=CCCCC2=O)C1,x,25%[10 µM],x,-7%[10 µM],x,x
COC(=O)c1ccccc1S(=O)(=O)N1CCC(c2nc3ccccc3o2)CC1,-6%,u,i,11%,9%,12µM*
CCOC(=O)c1cccc(NC(=O)c2cnc(N3CCCCC3)c3ccccc23)c1,x,x,u,x,x,i
CN(C)c1cccc(C(=O)OCC(=O)N2CCc3ccccc3C2)c1,1%,7%,i,-14%,-6%,i
CC(C)(C)OC(=O)N1CCC(c2nnc(SCc3ccccc3F)o2)CC1,x,x,i,x,x,u
Cc1cc(NC(=O)c2cccs2)n(-c2nc3ccccc3[nH]2)n1,4.6µM*,13%,u,-9%,u,u
Cc1cc(C)cc(NC(=S)NCC2CCCO2)c1 (centres undefined),-1%,11µM*,i,35µM*,-2%,i
COc1ccccc1C(=O)Nc1cccc(C(=O)OCc2cc(=O)n3ccsc3n2)c1,x,x,i,x,x,i
Cc1ccc(-n2cc(CN(C)Cc3nccn3C)c(-c3ccc(F)cc3)n2)cc1,-2%,7.9µM*,i,u,u,i
O=C(Cc1cccs1)NCCS(=O)(=O)N1CCN(c2ccccc2F)CC1,23µM*,x,12µM*,x,16µM*,u
CCOc1ccc(S(=O)(=O)N2CCOCC2)cc1NC(=O)CSCc1ccc(C)cc1,u,x,18µM*,x,u,u
COc1ccc2nc(SCc3cccc(C)c3)nc(C)c2c1,-43%,u,i,-16%,u,16µM*
CC(/C=C/c1ccc(N(C)C)cc1)=N\N=C1\NC(=O)CC(C(=O)Nc2ccccc2)S1 (centres undefined),u,2.2µM*,i,3.5µM*,12µM*,i
CCN(CC)c1ccc(C(=O)NCc2ccc3c(c2)CCN3C(=O)c2ccc(F)cc2)cc1,x,x,15µM*,x,x,u
Nc1nc2c(ncn2[C@@H]2O[C@H](CNS(=O)(=O)C3CC3)[C@@H](O)[C@H]2O)c(=O)[nH]1,x,x,i,x,x,i
CCOC(=S)SCC(=O)N1CCc2cc(OC)c(OC)cc2C1C1C(=O)CC(C)(C)CC1=O (centres undefined),-7%,-10%,i,-1%,u,i
Cc1cc(C)c(NC(=O)Cn2c(=O)n(CCc3ccccc3)c(=O)c3ccccc32)c(C)c1,x,x,i,x,x,i
COc1ccc(C2CC(=O)N(Cc3ccc(F)cc3)c3ccccc3S2)cc1 (centres undefined),x,x,u,x,x,15µM*
COc1ccc2ccccc2c1/C=N/Nc1ccc(Cl)c(C(=O)O)c1,0%,-29%,i,7%,u,i
COc1ccc(OC)c(C2CC(=O)c3c([nH]c(C(=O)OC(C)C)c3C)C2)c1 (centres undefined),3.7µM*,24%,0.46µM*,-21%,u,0.52µM*
Nc1cc(=O)[nH]c(SCc2csc(-c3ccccc3)n2)n1,0%,u,u,6%,u,16µM*
O=C(Nc1ccc(C(F)(F)F)cc1)C1CCCN1S(=O)(=O)c1cccc2cccnc12 (centres undefined),1%,44%,23µM*,-5%,18%,4.6µM*
SMILES,SW480 rerep,RORg inh,KB-3-1 cytotox,VP16 counter,MCF10A rereplic,KB-V1 MDR tox
CCCCNC(=O)C1CCC(Cn2c(=O)c3sccc3n(CC(=O)Nc3ccccc3)c2=O)CC1 (centres undefined),x,x,i,x,x,i
Cc1cc(C(=O)CN2C(=O)c3cccc(N)c3C2=O)c(C)n1Cc1cccs1,u,u,i,u,2.6µM*,i
COc1cc2[nH]c(=S)nc(NCc3ccc(Cl)cc3)c2cc1OC,2%,5µM*,i,7.1µM*,9%,i
Cc1ccc(S(=O)(=O)N2CCN(Cc3ccc4c(c3)OCO4)CC2)cc1,x,x,i,x,x,i
CN(C)C(=O)[C@H]1C[C@@H]1[C@H](NC(=O)OCc1ccccc1)c1ccccc1,x,-1%,x,10%,x,x
CNc1ncc(Cc2ccccc2)s1,2%,8.9µM*,i,-18%,14%,i
CCN(CC)S(=O)(=O)c1ccc2c(c1)N(CC(=O)N1CCN(c3cccc(Cl)c3)CC1)C(=O)CO2,x,x,i,x,x,i
COc1cc(Cl)c(C)cc1NC(=O)CNC(=O)Cn1ccc2ccccc2c1=O,x,x,i,x,x,i
C1COCCNCCOCCOCCOCCN1,10µM*,-5%,i,-8%,-6%,i
COc1ccc(CNC(=O)c2cc3c(-c4ccccc4F)nn(C)c3s2)cc1,x,x,i,x,x,u
CC1(C)Cc2ccccc2C(N/N=C/c2ccc([N+](=O)[O-])cc2)=N1,-26%,0%,i,-5%,-13%,i
COc1cc(C(=O)NC(=S)Nc2ccc(N3CCCC3)cc2)cc(OC)c1OC,-4%,7.9µM*,i,4.5µM*,20%,i
O=C(O)c1ccc(COc2ccccc2[N+](=O)[O-])o1,-12%,3%,i,-15%,-9%,i
CN(CC(=O)Nc1ccccc1Cl)C(=O)COC(=O)c1nc(Cl)c(Cl)c(Cl)c1Cl,u,-29%,u,u,5.8µM*,i
CCC(CC)NC(=O)c1cc2c(C)nn(Cc3ccccc3Cl)c2s1,u,11%,u,4%,u,15µM*
COc1cccc(Cn2c(=O)cnc3cnc(Oc4ccccc4)nc32)c1,x,-4%,x,-14%,x,x
Cc1cc(CNC[C@H]2O[C@@H](n3cnc4c(N)ncnc43)[C@H](O)[C@@H]2O)no1,x,x,i,x,x,i
CC[C@H]1C(c2ccccc2)=NN(c2ccccc2)[C@@H]1CO,x,-14%,x,u,x,x
C=CCc1ccccc1OCc1nc2ccc(C)cc2[nH]1,x,x,i,x,x,i
CC(c1ccc(F)cc1)n1c(-c2cccs2)n[nH]c1=S (centres undefined),0%,2.8µM*,i,10µM*,0%,i
Cn1nnnc1Sc1ncnc2scc(-c3cccc4c3sc3ccccc34)c12,u,x,21µM*,x,u,u
CCn1c(SC(C)C(=O)O)nc2sc3c(c2c1=O)CCC3 (centres undefined),-3%,5.6µM*,i,7.1µM*,8%,i
Cc1ccc2nc(NCC(=O)O)nc(-c3ccccc3)c2c1,-1%[9.22 µM],-4%,i,-12%,22%,i
N=c1c2c(-c3ccccc3)c(-c3ccccc3)n(Cc3ccco3)c2ncn1CCO,-5%[9.22 µM],-10%,i,-12%,10µM*,i
N[C@H](C(=O)O)c1cccc(O)c1,x,-5%,x,5%,x,x

# Bioassay records (PubChem)
